Laboratory results reported in PubChem BioAssay AID651871 (Sanford-Burnham Center for Chemical Genomics, 2012).
Values joined by “and” are separate entries in the source; they are usually repeats but may differ in a detail not shown here. Identical values can stand only once.

These compounds were tested on HL-1 (assay: cardiomyocyte survival under oxidative or metabolic stress – cell-based, panel, H9c2 and HL-1, ATP luminescence, set 2, SAR follow-up (AID 651871;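 further: cells exposed to stressor for 2 h before ATP readout; reference of the scale not given here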)). Details: H9c2/HL-1 cardiomyocytes, H2O2 oxidative stress; with H2O2, run 1, at 79 µM (top of the series).
`COc1ccc2c(c1OC)C(=O)N1c3ccccc3C(=O)N(Cc3cccc(Cl)c3Cl)C21` (centres undefined) was tested, and the activity (protection/inhibition) was -0.863% and -7.11% and 4.56%.
`COc1cc(-c2cc(C(=O)Nc3cccc(C(=O)NCc4ccccc4)c3)c3ccccc3n2)cc(OC)c1OC` gave an activity (protection/inhibition) of 34.6%.
Compound `CCOC(=O)c1cccc(NC(=O)CNC(=O)c2cc(-c3cc(OC)c(OC)c(OC)c3)nc3ccccc23)c1` has an activity (protection/inhibition) of 56.7%.
With `COc1ccc2nc(-c3cc(OC)c(OC)c(OC)c3)cc(C(=O)NCC(=O)Nc3ccc(C(C)=O)cc3)c2c1` the activity (protection/inhibition) was 41.2% and 24.9%.
